TrxR1 substrate: rat thioredoxin reductase 1 substrate activity | O89049 | purified TrxR1 substrate turnover, NADPH consumption readout | Potency, µM (titrated, usually from 114 µM) | 0.01% of 390,000 active | AID 588456; note: nearly all actives have a fitted effect of over 50% in size
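Rat TrxR1, dispensed at 90 nM, was prereduced with 400 uM NADPH (final) for 5 min at ~22 deg C, then incubated with compound 15 min before 400 uM selenite. A first-read NADPH fluorescence drop versus no-compound background flagged substrates.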
mIDH1 inhibitor: blocks human mutant IDH1 R132H enzyme | IDH1-R132H enzyme, NADPH consumption, diaphorase/resazurin fluorescence | Potency, µM (highest dose often 76.6 µM), hits mostly inhibitors | 0.093% of 390,000 active; note: nearly all actives have a fitted effect of over 65% in size
Target sequence (O75874 whole entry R132H, stated change not applied): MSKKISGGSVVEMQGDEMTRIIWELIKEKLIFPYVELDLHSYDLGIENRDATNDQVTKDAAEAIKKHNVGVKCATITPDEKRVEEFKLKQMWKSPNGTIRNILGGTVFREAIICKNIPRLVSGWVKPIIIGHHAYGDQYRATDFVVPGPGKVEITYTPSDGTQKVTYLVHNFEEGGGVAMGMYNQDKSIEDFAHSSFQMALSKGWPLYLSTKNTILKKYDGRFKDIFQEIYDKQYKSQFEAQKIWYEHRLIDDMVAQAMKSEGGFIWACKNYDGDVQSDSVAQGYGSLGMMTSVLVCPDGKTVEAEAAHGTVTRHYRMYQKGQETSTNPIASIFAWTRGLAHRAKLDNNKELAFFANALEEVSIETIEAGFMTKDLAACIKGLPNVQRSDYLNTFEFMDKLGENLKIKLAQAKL
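IDH1-R132H (0.5 ug/mL dispensed) in pH 7.5 Tris buffer was preincubated 30 min with compound, then given a substrate mix of 0.016 mM NADPH and 2 mM alpha-KG for 80 min at room temperature; remaining NADPH was read by diaphorase/resazurin fluorescence.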
rTrxR1 inhibitor: inhibitors of rat thioredoxin reductase 1; O89049; recombinant rTrxR1, NADPH fluorescence consumption, selenite substrate; Potency, µM (top dose mostly 114 µM), most hits filed as inhibitors; 1% of 390,000 active; AID 588453; note: nearly all actives have a fitted effect of over 65% in size
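Rat TrxR1 (90 nM in the dispensed reagent) was pre-reduced with 400 uM NADPH for 5 min at room temperature, then incubated with compound for 15 min. After 400 uM selenite was added, NADPH fluorescence (Ex 340/Em 450 nm) was followed for 8 min.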
Eya2 inh: Eya2 (human) phosphatase inhibition | O00167 | 0.006% of 330,000 active | Potency, µM (series often up to 76.9 µM), usual class: inhibitors | AID 488837 | recombinant Eya2, OMFP fluorescence dephosphorylation (OMFP is methylfluorescein phosphate)
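Eya2 (0.2 uM) preincubated 10 min at ambient with compound, then OMFP substrate added at 50 uM; 10 min reaction in 50 mM HEPES pH 7.5, 50 mM NaCl, 5 uM MgCl2, 0.05% BSA, 1 mM DTT. Fluorescence read at Ex 485/Em 525 nm.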
RGS4 inh: inhibitors of human regulator of G protein signaling 4 | 0.039% of 390,000 active | Transcreener GDP fluorescence polarization, RGS4-accelerated GTP hydrolysis | P49798 | AID 504845 | Potency, µM (top dose mostly 114 µM), hits mostly inhibitors; note: nearly all actives have a fitted effect of over 75% in size
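MLSMR compounds (23 nl, pin-transferred) preincubated 10 min at room temperature with a 500nM (2x) first reagent, then RGS4 at 900nM (2x) plus Transcreener GDP mix added; fluorescence polarization (620/688 nm) read before and after 90 min at 30 °C.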
Resorufin autofl: counter-screen for mutant IDH1 inhibitors: fluorescence interference; 750 tested, under 10 active; inhibition of signal, % at 51.2 µM; shares compounds with mIDH1 inhibitor; Resorufin detection reagent fluorescence interference, cell-free; AID 623980
IDH1 WT: selectivity of mutant IDH1 inhibitors: human wild-type IDH1; 9% of 750 active; shares compounds with mIDH1 inhibitor; WT IDH1 enzyme, NADPH diaphorase/resazurin fluorescence; Potency, µM (series often up to 115 µM), actives largely listed as inhibitors; note: nearly all actives have a fitted effect of over 55% in size
Target sequence (O75874 whole entry, looked up): as the sequence (O75874 whole entry R132H, stated change not applied) above, with H132R counted along it
IDH1 R132H conf: inhibits human mutant IDH1 enzyme in cherrypick confirmation. 83% of 750 active. IDH1 R132H enzyme, NADPH diaphorase/resazurin fluorescence. AID 624002. shares compounds with mIDH1 inhibitor. Potency, µM (doses to about 76.6 µM), hits mostly inhibitors; note: nearly all actives have a fitted effect of over 50% in size
Hits are given with their value; - = inactive; ? = inconclusive; . = no result given; [ ] = dose if it differs, or a comment. Compounds with a hit are over-represented: about 1.1% of the library has one in this group of screens. Calls come from the whole dose curve; as a rule, active = well fitted curve in the direction sought with a large enough effect; inconclusive = small, poorly fitted or top-dose-only effect, or another doubt; inactive = no such curve, though single readings can be large; an effect the other way counts as inactive or inconclusive.

SMILES	TrxR1 substrate	mIDH1 inhibitor	rTrxR1 inhibitor	Eya2 inh	RGS4 inh	Resorufin autofl	IDH1 WT	IDH1 R132H conf
Cc1cc(C(C)(C)C)oc1C(=O)N1CCN(C(=O)c2oc(C(C)(C)C)cc2C)CC1	-	40µM	-	-	-	-	?	14µM
C=CCn1c(SCC(=O)N2CCN(C(=O)c3ccco3)CC2)nc2sc(CC)cc2c1=O	-	?	?	-	-	-	-	17.8µM
Cc1cccc(N2CCN(C(=O)c3cc(S(=O)(=O)N4CCC(C)CC4)cn3C)CC2)c1C	-	-	-	.	-	.	.	.
CN(C)S(=O)(=O)c1ccc2c(c1)N(CC(=O)N1CCCCC1)CCS2	-	-	-	.	-	.	.	.
Cn1cc(S(=O)(=O)c2cccc(Cl)c2)c(=O)c2cc(F)c(N3CCCCC3)cc21	-	?	-	.	-	-	-	12.6µM
Cc1c(C#N)c(N)nc2c3c(sc12)NC(=O)CC3c1ccc(Cl)cc1 (stereo unspecified)	-	29µM	-	-	-	-	-	16µM
COC(=O)[C@@]12CCCN1[C@H](c1ccc(-c3ccc4c(c3)OCO4)c(OC)c1)[C@H]1C(=O)N(C)C(=O)[C@H]12	-	-	-	-	-	.	.	.
CC(C)(C)c1c(Cl)c(O)c(-c2ccccc2)c(=O)n1-c1ccccc1	-	46µM	-	-	-	-	?	?
Cc1cc(/C=N/n2c(COc3ccccc3)nc3ccccc3c2=O)c(O)c([N+](=O)[O-])c1	-	?	-	-	-	-	-	32µM
CC(C)c1nc(N2CCN(C(=O)c3ccccc3)CC2)c(C#N)c2c1COC(C)(C)C2	-	?	-	-	-	-	-	22.4µM
Brc1ccc2c(c1)C(c1cccs1)=NNC(c1cccnc1)=N2	-	29µM	-	-	-	-	-	22µM
CCN(CC)c1ccc(S(=O)(=O)N2CCOCC2)cc1NC(=O)COC(=O)COc1ccccc1C	-	-	-	-	-	.	.	.
CC1(C)Oc2ccc3ccc(=O)oc3c2/C(=C/Nc2cccc(O)c2)C1=O	-	?	-	-	-	-	-	39.8µM
C=CCSc1nc(C)c(CCC(C)C)c(=O)[nH]1	-	-	-	-	-	.	.	.
O=C(/C=C/c1ccc(OC(F)F)cc1)OCC(=O)N1CCN(C(=O)c2ccco2)CC1	-	-	-	-	?	.	.	.
Cc1ccc(S(=O)(=O)NCCC(=O)NC2CCCC2)cc1	-	-	-	-	-	.	.	.
O=C(NC1CCCCC1)C(c1cccs1)N(C(=O)c1ccco1)c1ccc2c(c1)OCCO2 (stereo unspecified)	-	?	-	-	-	-	-	?
O=C(Nc1ccc(Cc2ccncc2)cc1)c1cccc([N+](=O)[O-])c1	-	-	-	-	-	.	.	.
O=C(C=P(c1ccccc1)(c1ccccc1)c1ccccc1)c1ccccc1-c1ccccc1C(=O)C=P(c1ccccc1)(c1ccccc1)c1ccccc1	-	23µM	?	.	-	-	?	3.2µM
CC(C)c1nc(N2CCN(C(=O)c3ccco3)CC2)c(C#N)c2c1COC(C)(C)C2	-	20.7µM	-	-	-	-	-	20µM
CSc1nc(O)c(C(c2ccc(F)cc2)c2c(O)nc(SC)[nH]c2=O)c(=O)[nH]1	-	-	?	.	-	.	.	.
COC(=O)[C@@H]1N2C(=O)[C@@H](NC(=O)C(C)Oc3ccccc3)[C@H]2SC1(C)C (stereo partly specified)	-	.	-	.	.	.	.	.
COc1ccc(-n2ccnc2SCC(=O)Nc2ccc3c(c2)OCO3)cc1	-	-	-	.	-	.	.	.
COC(=O)c1c(NC(C)=O)sc(Cc2ccccc2)c1C	-	?	-	-	-	-	-	50.1µM
O=C(NCC1COc2ccccc2O1)c1c[nH]c2ccc(S(=O)(=O)N3CCOCC3)cc2c1=O (stereo unspecified)	-	?	-	-	-	-	-	-
COc1cc(C2(c3ccc(O)c(OC)c3)C(=O)Nc3c(Br)cc(Br)cc32)ccc1O	-	52.1µM	-	.	-	-	?	39.8µM
O=C(CCl)c1ccc(Cc2ncc(C(F)(F)F)cc2Cl)s1	-	?	-	-	?	-	?	22µM
O=C(Nc1nc2ccc(S(=O)(=O)N3CCCC3)cc2s1)C1CCCCC1	-	-	-	-	-	.	.	.
Cc1cc(C(C)(C)C)cc(S(=O)(=O)Nc2ccc(O)c(C(=O)O)c2)c1C	-	?	-	-	-	-	-	28.2µM

Source: PubChem (National Center for Advancing Translational Sciences (NCATS))
